Records with an inconclusive call do not appear. Calls of active or inactive are those of the source. Calls come from the whole dose curve; as a rule, active = well fitted inhibition curve with a large enough effect; inconclusive = small, poorly fitted or top-dose-only effect; inactive = flat fitted curve, though single readings scatter.
test: qHTS for Inhibitors of Plasmodium falciparum (7G8) proliferation (AID 504316);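 note: 0% = DMSO vehicle and -100% = 0.29 µM artemisinin full kill; nearly all actives have a fitted effect of over 65% in size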; settings: P. falciparum 7G8 in erythrocytes, SYBR Green DNA, 72 h; series mostly up to 6.7 µM; activity change, negative = inhibition: at the top concentration
Method in brief: (§1)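 Parasite growth measured as SYBR Green DNA fluorescence (ex 485, em 535 nm) after overnight lysis following 72 h culture at 37 °C, 0.3% parasitemia, 2.5% hematocrit. Values normalized against DMSO and 0.29 uM artemisinin controls, with plate-stack correction.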

Activity change, negative = inhibition, inactive:
COC/C=C/C1=CC2=CC(=O)C(C)(OC(=O)c3cnc4ccccc4n3)C(=O)C2=CN1CCCOC(C)C (stereo not given) -0.859%
COC(=O)C1=C(C)N(Cc2ccccc2)C(=O)N[C@H]1CCc1ccccc1 -0.88%
COC(=O)C1=C(C(=O)OC)[C@@H]2N(C)c3ccccc3[C@@]23C[C@@H](C(=O)OC)N(C(=O)CC(C)C)C3=N1 0.0838%
C[C@H]1Cc2c(-c3ccccc3)nc3c(c2CO1)CN(C(=O)C1CC1)CC3 -4.04%
COC/C=C/C1=CC2=CC(=O)C(C)(OC(=O)c3cnc4ccccc4n3)C(=O)C2=CN1c1ccc(CO)cc1 (stereo not given) 1.21%

test: qHTS for Inhibitors of Plasmodium falciparum (HB3) proliferation (AID 504318); note: nearly all actives have a fitted effect of over 60% in size; note: potency is the fitted concentration of half-maximal effect;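 for activity change, negative = inhibition: 0% = DMSO vehicle and -100% = artemisinin control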; settings: P. falciparum HB3 in erythrocytes, SYBR Green DNA, 72 h; series mostly up to 7.21 µM; activity change, negative = inhibition: at the top concentration
Method in brief: as §1

Activity change, negative = inhibition, inactive:
Cc1ccc(S(=O)(=O)N[C@@H]2COC(=O)[C@@H](C)COC(=O)CC=C[C@H]2C)cc1 -4.31%
COC(=O)CCCC1=CC2=C(c3ccccc3)C(=O)C(C)(OC(=O)C3CCCC3)C(=O)C2=CN1CCc1ccccn1 (stereo not given) -10.3%
COC/C=C/C1=CC2=CC(=O)C(C)(OC(=O)c3cnc4ccccc4n3)C(=O)C2=CN1c1ccccc1 (stereo not given) 0.412%
CCOC(=O)CN1C(=O)N[C@@H](c2cccs2)C(C(=O)OC)=C1C 4.96%
COc1ccc(C2=CC3=C(Br)C(=O)C(C)(OC(=O)c4ccco4)C(=O)C3=CO2)cc1 (stereo not given) 3.73%
COC(=O)[C@@H]1[C@H](CCc2ccccc2)NC(=O)N(Cc2ccccc2)[C@H]1C 3.99%
CC1(OC(=O)CCc2ccccc2)C(=O)C=C2C=C(c3ccc(C#N)cc3)N(CCN3CCOCC3)C=C2C1=O (stereo not given) -5.89%
COC(=O)C1=C(C)N(Cc2ccccc2)C(=O)N[C@H]1c1ccco1 3.11%
CC(C)CN1C=C2C(=O)C(C)(OC(=O)C3CCCC3)C(=O)C=C2C=C1c1ccsc1 (stereo not given) 2.89%
COC(=O)CCC(=O)OC1(C)C(=O)C2=CN(CC(C)C)C(c3ccc(OC)cc3)=CC2=C(Br)C1=O (stereo not given) 1.21%
COC/C=C/C1=CC2=CC(=O)C(C)(OC(=O)c3cnc4ccccc4n3)C(=O)C2=CN1CCc1c[nH]c2ccccc12 (stereo not given) -6.82%
COC/C=C/C1=CC2=CC(=O)C(C)(OC(=O)c3cnc4ccccc4n3)C(=O)C2=CN1c1cccc(C#N)c1 (stereo not given) -3.99%
COCCN1C=C2C(=O)C(C)(OC(=O)CCC(=O)OC)C(=O)C(Br)=C2C=C1c1ccc(OC)cc1 (stereo not given) -10.9%
COC(=O)C1=C(C(=O)OC)[C@@H]2N(C)c3ccccc3[C@@]23C[C@@H](C(=O)OC)N(S(=O)(=O)c2ccc(C)cc2)C3=N1 -4.22%
COC(=O)CCC(=O)OC1(C)C(=O)C2=CN(CC3CC3)C(c3ccc(OC)cc3)=CC2=C(Br)C1=O (stereo not given) -9.49%
CCCCC1=CC2=CC(=O)C(C)(OC(=O)CC)C(=O)C2=CN1C1CCCCC1 (stereo not given) -1.02%
CCCCC1=CC2=CC(=O)C(C)(OC(=O)CC)C(=O)C2=CN1CCCOC(C)C (stereo not given) -6.71%
COC(=O)C1=C(C(=O)OC)[C@@H]2N(C)c3ccccc3[C@@]23C[C@@H](C(=O)OC)N(C(C)=O)C3=N1 3.03%
CCOC(=O)NN=C1C[C@@H](O)[C@@H](O)[C@@H]2[C@H]3C(=O)N([C@@H](C)c4ccccc4)C(=O)[C@@H]3CC[C@@H]12 -0.772%
CC1(OC(=O)CCc2ccccc2)C(=O)C=C2C=C(c3ccc(C#N)cc3)N(CCc3ccccn3)C=C2C1=O (stereo not given) -3.49%
COC(=O)CCCC1=CC2=CC(=O)C(C)(OC(=O)c3cccs3)C(=O)C2=CN1c1ccc(CO)cc1 (stereo not given) -2.49%
CC1(OC(=O)c2ccc(Cl)nc2)C(=O)C=C2C=C(C3CC3)OC=C2C1=O (stereo not given) 4.79%
COC(=O)C1=C(C(=O)OC)[C@@H]2N(C)c3ccc(OC)cc3[C@@]23C[C@@H](C(=O)OC)N=C3N1 1.05%
COCCN1C(=O)N(C)[C@@H](c2ccccc2)C(C(C)=O)=C1C -9.35%
COCCN1C(=O)N[C@@H](c2cccc(C(F)(F)F)c2)C(C(=O)OC)=C1C 2.35%
COC/C=C/C1=CC2=CC(=O)C(C)(OC(=O)c3cnc4ccccc4n3)C(=O)C2=CN1C1CC1 (stereo not given) -8.59%
CCN1C(=O)N[C@@H](c2ccco2)C(C(C)=O)=C1C -0.405%
CC[C@@H](C)CN1C(=O)N[C@@H](c2ccccc2)C(C(=O)OC)=C1C 1.16%
COCCN1C(=O)N[C@@H](c2cccc(F)c2)C(C(C)=O)=C1C -1.01%
COC/C=C/C1=CC2=CC(=O)C(C)(OC(=O)c3cnc4ccccc4n3)C(=O)C2=CN1CCCOC(C)C (stereo not given) -0.155%
COC(=O)C1=C(C)N(Cc2ccccc2)C(=O)N[C@H]1CCc1ccccc1 2.08%
COC(=O)C1=C(C(=O)OC)[C@@H]2N(C)c3ccccc3[C@@]23C[C@@H](C(=O)OC)N(C(=O)CC(C)C)C3=N1 -1.16%
C[C@H]1Cc2c(-c3ccccc3)nc3c(c2CO1)CN(C(=O)C1CC1)CC3 -2.97%
COC/C=C/C1=CC2=CC(=O)C(C)(OC(=O)c3cnc4ccccc4n3)C(=O)C2=CN1c1ccc(CO)cc1 (stereo not given) 2.27%

Potency, inactive:
CCCCc1nc2c(c3c1C[C@H](C)OC3)CN(C(=O)NCc1ccco1)CC2
CC1(OC(=O)C2CCCC2)C(=O)C=C2C=C(c3ccsc3)N(CCCCO)C=C2C1=O (stereo not given)
COc1cccc(CC(=O)N2CCc3nc(-c4ccccc4)c4c(c3C2)CO[C@@H](C)C4)c1

Potency, active:
CCCC[C@]12Cc3c(ccc4ccccc34)[C@H](O1)C1=C(O2)C(=O)c2ccccc2C1=O 1510 nM
COC(=O)N1C2=C(c3ccccc3[C@@H]1CC(=O)Nc1ccc3cc4ccccc4cc3c1)[C@@H]1C(=O)N(c3ccccc3)C(=O)[C@@H]1[C@H](C)C2 1690 nM
CC1(C)O[C@@H](C(O)(c2cc(F)c(F)c(F)c2)c2cc(F)c(F)c(F)c2)[C@H](C(O)(c2cc(F)c(F)c(F)c2)c2cc(F)c(F)c(F)c2)O1 536 nM
